DNA Pol III inh – DNA polymerase III holoenzyme inhibition. reconstituted DNA polymerase III holoenzyme replication, biochemical. AID 603. Potency, µM (highest dose often 57.1 µM). 0.25% of 71,000 active
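Reconstituted *E. coli* holoenzyme (0.35 nM Pol III, 1 nM beta, 154 nM SSB, 2 nM primase) was preincubated with compound for 15 min at RT. Synthesis on 1.4 nM ssM13Gori ran 35 min, then was stopped with PicoGreen/EDTA and read as dsDNA fluorescence.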
HEK293 cAMP cs – counter-screen for TSHR agonists: cAMP increase in parental HEK293; parental HEK293 CNG cAMP sensor, membrane potential fluorescence; Potency, µM (highest dose often 57.1 µM), usual class: activators; 2.5% of 73,000 active; also: nearly all actives have a fitted effect of over 55% in size
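Parental HEK 293 cells stably expressing a cAMP-gated CNG channel were loaded with membrane potential dye containing 100 uM RO 20-1724 for 60 min. Compound added for 30 min; depolarization read as fluorescence intensity at 590 nm.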
BRCT inh red – disrupts BRCA1 BRCT binding to phosphoprotein, red fluorophore readout; 0.03% of 75,000 active; Potency, µM (series often up to 76.9 µM), usual class: inhibitors; P38398; AID 892; BRCT-phosphopeptide binding, red fluorescence polarization
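Fluorescence polarization: 100 nM His-tagged BRCA1 BRCT with 100 nM TAMRA-labelled phospho-BACH1 decapeptide, phosphate buffer pH 7.3 with 150 mM NaCl, DTT, 0.01% Tween 20; 12 min RT. Binding inhibition seen as FP decrease.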
TSHR ag – agonists of human thyroid stimulating hormone receptor; 0.48% of 73,000 active; AID 926; P16473; Potency, µM (titrated, usually from 57.1 µM), hits mostly activators; HEK293-CNG-TSHR cells (CNG channel as cAMP sensor), membrane potential dye, cAMP; active = well fitted activation curve with a large enough effect in the main read-out, with a control signal flat, not every such curve was filed as active; inconclusive = small, poorly fitted or top-dose-only effect, or a change in a side signal; inactive = no such curve, though single readings can be large or run the other way; reference of the percent scale not stated here;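 also: the control signal comes from parental cells without the receptor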
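HEK 293 cells stably expressing TSHR and a cAMP-gated CNG channel; parental CNG-only cells as counterscreen. Cells preloaded 60 min with membrane potential dye plus 100 uM RO 20-1724, then compound 30 min; fluorescence read at 590 nm.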
TsaE inh – YjeE (TsaE) inhibition, E. coli; 0.05% of 71,000 active; AID 605; Potency, µM; P0AF67; purified YjeE enzyme, qHTS inhibition assay
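Purified YjeE (10 uM) with BODIPY Texas Red-labeled ADP probe (2 uM); compounds pin-transferred, 15 min at room temperature. Binding inhibition read as decreased fluorescence polarization; ADP titration as control.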
BRCT inh green – BRCA1 BRCT-phosphoprotein interaction inhibition | 0.05% of 75,000 active | Potency, µM (top dose mostly 76.9 µM), usual class: inhibitors | BRCA1 BRCT-phosphopeptide binding, green fluorescence polarization | AID 875
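Fluorescence polarization: His-tagged BRCT (~35 kDa BRCA1 C-terminus, 250 nM) bound to 100 nM fluorescein-labeled phosphorylated 10-aa BACH1 peptide, pH 7.3 phosphate buffer with DTT and Tween 20. Compounds incubated 12 min at room temperature; inhibition read as lowered polarization.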
Numbers stand for hits; [ ] = another dose, or the depositor's remark. The list is not random: actives were taken first. Their share in the collection is about 3.2%. Unless noted, calls follow the shape of the dose curve; as a rule, active = well fitted curve in the direction sought with a large enough effect; inconclusive = small, poorly fitted or top-dose-only effect, or another doubt; inactive = no such curve, though single readings can be large; an effect the other way counts as inactive or inconclusive.

Results for CCOC(=O)c1sc(C)c2c(=O)n(CC)nnc12 ?
DNA Pol III inh: inactive; HEK293 cAMP cs: inactive; BRCT inh red: inactive; TSHR ag: inactive; TsaE inh: inactive; BRCT inh green: inactive

What do the screens show for `Cn1c2c(c3ccccc31)CC/C2=N\O`?
DNA Pol III inh: inactive; HEK293 cAMP cs: inactive; BRCT inh red: inactive; TSHR ag: inactive; TsaE inh: inactive; BRCT inh green: inactive

What do the screens show for `COc1ccc(C(C)=O)cc1COC(=O)c1cccc(N(C)C)c1`?
DNA Pol III inh: inactive; HEK293 cAMP cs: inconclusive; BRCT inh red: inactive; TSHR ag: inconclusive; TsaE inh: inactive; BRCT inh green: inactive

How did CCc1cccc(CC)c1NC(=O)CN1CCN(c2ccccc2)CC1 do in these assays?
DNA Pol III inh: inactive; HEK293 cAMP cs: inactive; BRCT inh red: inactive; TSHR ag: inactive[11.4 µM]; TsaE inh: inactive; BRCT inh green: inactive

What do the screens show for `Nc1ncnc2c1ncn2[C@@H]1O[C@@H](COP(=O)(O)OP(=O)(O)OP(=O)(O)OP(=O)(O)OC[C@@H]2O[C@@H](n3cnc4c(N)ncnc43)[C@@H](O)[C@H]2O)[C@H](O)[C@@H]1O`?
DNA Pol III inh: inactive; HEK293 cAMP cs: inactive; BRCT inh red: inactive; TSHR ag: inactive; TsaE inh: 50µM; BRCT inh green: inactive

How did COc1ccccc1N1CCN(C(c2cccs2)C(C)NS(=O)(=O)c2ccccc2)CC1 (configuration not stated) do in these assays?
DNA Pol III inh: inactive; HEK293 cAMP cs: inactive; BRCT inh red: inactive; TSHR ag: inactive; TsaE inh: inactive; BRCT inh green: inactive

How did O=c1c(-c2ccco2)[n+]([O-])c2ccccc2n1OCc1ccccn1 do in these assays?
DNA Pol III inh: inactive; HEK293 cAMP cs: inactive; BRCT inh red: inactive; TSHR ag: inactive; TsaE inh: inactive; BRCT inh green: inactive

Results for CC(C)(CNS(=O)(=O)c1ccc(Cl)cc1)N1CCCCC1 ?
DNA Pol III inh: inactive; HEK293 cAMP cs: inactive; BRCT inh red: inactive; TSHR ag: inactive; TsaE inh: inactive; BRCT inh green: inactive

What do the screens show for `C=C(N(C)C)[C@]1(C)C[C@H]1[C@H](NC(=O)CNC(=O)OCc1ccccc1)c1ccccc1`?
DNA Pol III inh: inactive; HEK293 cAMP cs: 16µM; BRCT inh red: inactive; TSHR ag: inconclusive; TsaE inh: inactive; BRCT inh green: inactive

Results for COCCn1c(=O)c(-c2cccc(C#N)c2)nc2cnc(Nc3ccccc3)nc21 ?
DNA Pol III inh: inactive; HEK293 cAMP cs: 0.25µM; BRCT inh red: inactive; TSHR ag: inconclusive; TsaE inh: inactive; BRCT inh green: inactive

What do the screens show for `CCCCOn1c(C)c(C(=O)OCC)c2c3nonc3ccc21`?
DNA Pol III inh: inactive; HEK293 cAMP cs: 12.6µM; BRCT inh red: inactive; TSHR ag: inconclusive; TsaE inh: inactive; BRCT inh green: inactive

Results for Cc1ccc(S(=O)(=O)N2Cc3ccccc3CC2C(=O)Nc2cc(C)on2)cc1 (configuration not stated) ?
DNA Pol III inh: inactive; HEK293 cAMP cs: inactive; BRCT inh red: inactive; TSHR ag: 25µM; TsaE inh: inactive; BRCT inh green: inactive

What do the screens show for `Cc1cc2c3c(c1)C1(C(=O)N3C(C)(C)CC2C)C(C#N)=C(N)Oc2cc(O)ccc21` (configuration not stated)?
DNA Pol III inh: inactive; HEK293 cAMP cs: inactive; BRCT inh red: inactive; TSHR ag: inactive; TsaE inh: inactive; BRCT inh green: inactive

What do the screens show for `Brc1ccc(CSc2nnc(-c3cnccn3)n2Cc2ccco2)cc1`?
DNA Pol III inh: inactive; HEK293 cAMP cs: 20µM; BRCT inh red: inactive; TSHR ag: inconclusive; TsaE inh: inactive; BRCT inh green: inactive

What do the screens show for `COc1ccc(-c2nnc(CSc3nc4ccccc4c(=O)n3CC(C)C)o2)cc1OC`?
DNA Pol III inh: inactive; HEK293 cAMP cs: 7.9µM; BRCT inh red: inactive; TSHR ag: inconclusive; TsaE inh: inactive; BRCT inh green: inactive

Results for Cc1cccc(OCc2nnc(SCc3cc(=O)n4cc(Br)ccc4n3)o2)c1 ?
DNA Pol III inh: inactive; HEK293 cAMP cs: 13µM; BRCT inh red: inactive; TSHR ag: inconclusive; TsaE inh: inactive; BRCT inh green: inactive

Results for CCc1ccc2[nH]c(=O)c(CN(Cc3ccccc3OC)Cc3nnnn3Cc3ccco3)cc2c1 ?
DNA Pol III inh: inactive; HEK293 cAMP cs: inconclusive; BRCT inh red: inactive; TSHR ag: inconclusive; TsaE inh: inactive; BRCT inh green: inactive

How did CCOc1ccc(-c2nnc(SCc3nnc(-c4ccccc4)o3)n2-c2ccccc2F)cc1 do in these assays?
DNA Pol III inh: inactive; HEK293 cAMP cs: 13µM; BRCT inh red: inactive; TSHR ag: inconclusive; TsaE inh: inactive; BRCT inh green: inactive

What do the screens show for `COc1cccc(NC2CC(=O)N(CCc3ccccc3)C2=O)c1` (configuration not stated)?
DNA Pol III inh: inactive; HEK293 cAMP cs: inactive; BRCT inh red: inactive; TSHR ag: inactive; TsaE inh: inactive; BRCT inh green: inactive

How did CCc1nnc(NC(=O)CSc2nnc(COc3ccccc3)n2-c2ccc(C)cc2)s1 do in these assays?
DNA Pol III inh: inactive; HEK293 cAMP cs: inconclusive; BRCT inh red: inactive; TSHR ag: inconclusive; TsaE inh: inactive; BRCT inh green: inactive

What do the screens show for `Cc1ccc(N(C(=O)Cn2nnc(-c3ccc(C)o3)n2)C(C(=O)NC2CCCC2)c2ccco2)cc1` (configuration not stated)?
DNA Pol III inh: inactive; HEK293 cAMP cs: inactive; BRCT inh red: inactive; TSHR ag: inactive; TsaE inh: inactive; BRCT inh green: inactive

How did CCOC(=O)Cn1nnnc1C(CC)N(Cc1cccs1)Cc1cc2cc(C)ccc2[nH]c1=O (configuration not stated) do in these assays?
DNA Pol III inh: inactive; HEK293 cAMP cs: 4µM; BRCT inh red: inactive; TSHR ag: inconclusive; TsaE inh: inactive; BRCT inh green: inactive

Results for COc1cccc(Oc2cn[nH]c2-c2ccc(O)cc2O)c1 ?
DNA Pol III inh: inactive; HEK293 cAMP cs: 1µM; BRCT inh red: inactive; TSHR ag: inconclusive; TsaE inh: inactive; BRCT inh green: inactive

How did CCCCC[C@H](O)C=C[C@H]1[C@H](O)CC(=O)[C@H]1CCCCCCC(=O)O do in these assays?
DNA Pol III inh: inactive; HEK293 cAMP cs: 0.01µM; BRCT inh red: inactive; TSHR ag: inconclusive; TsaE inh: inactive; BRCT inh green: inactive

How did COc1cc(NC(=O)c2ccc(-c3ccc(Br)cc3)o2)ccc1NC(=O)C(C)C do in these assays?
DNA Pol III inh: inactive; HEK293 cAMP cs: inconclusive; BRCT inh red: inactive; TSHR ag: inconclusive; TsaE inh: inactive; BRCT inh green: inactive

What do the screens show for `O=C(CN(Cc1ccc2c(c1)OCO2)C(=O)CSc1nc2ccccc2o1)NC1CCCCC1`?
DNA Pol III inh: inactive; HEK293 cAMP cs: 16µM; BRCT inh red: inactive; TSHR ag: inconclusive; TsaE inh: inactive; BRCT inh green: inactive

What do the screens show for `Cc1ccc(-n2nnnc2SCC(=O)NCCC2=CCCCC2)c(C)c1`?
DNA Pol III inh: inactive; HEK293 cAMP cs: 31.6µM; BRCT inh red: inactive; TSHR ag: inconclusive; TsaE inh: inactive; BRCT inh green: inactive

What do the screens show for `CCn1cc(Br)c(C(=O)Nc2cccc(SC)c2)n1`?
DNA Pol III inh: inactive; HEK293 cAMP cs: inactive; BRCT inh red: inactive; TSHR ag: inactive; TsaE inh: inactive; BRCT inh green: inactive
